Wnt act: Wnt/beta-catenin pathway activation. Wnt/beta-catenin reporter cell assay, activator, plate reader. activation, % at 9.35 µM. 300,000 tested, 1.2% active; in the data active = activation above about 30%, passing the limit was not always enough; inconclusive = no clear call, values can overlap the other calls;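 also: 0% = neutral control wells and 100% = positive control wells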
MITF TRPM1 HTS: activators of MITF-driven TRPM1 promoter activity in SK-MEL-5 cells. 300,000 tested, 0.75% active. activation, % at 12.5 µM. SK-MEL-5 TRPM1-promoter luciferase, 24 h; % of positive control, neutral wells = 0;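 active = mean activation of at least 80% with every replicate also reaching 80%; inconclusive = mean reaches 80% but some replicate falls short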;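 also: 0% = neutral control wells and 100% = parthenolide positive control wells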
esBAF inh: SWI/SNF esBAF complex inhibition. mouse ES cells, Bmi1-luciferase knock-in reporter, 24 h; 100% = twice the neutral-well signal. reporter increase, % at 12.5 µM. 350,000 tested, 2% active. AID 602393; in the data active = activation above about 40%; inconclusive = no clear call, values can overlap the other calls;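 also: 0% = median of the plate's neutral control wells and 100% = double that signal; a rise in the Bmi1 reporter signal indicates esBAF inhibition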
GAA850 FXN act: activators of GAA850 frataxin (FXN) promoter; HEK293 lucGAA850 FXN promoter luciferase reporter, 24 h; percent of 10 µM SAHA response; activation, % at 6 µM; 360,000 tested, 0.56% active; AID 540364;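 active = activation above the average of all compounds screened plus 3 SD, cutoff fixed separately per campaign, cut at about 7.5% in these data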;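 also: 0% = DMSO wells and 100% = 10 µM SAHA wells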
Active calls of the source: *; ? = inconclusive; . = no result given. The list is not random: actives were taken first. Their share in the collection is about 2.8%.

SMILES	Wnt act	MITF TRPM1 HTS	esBAF inh	GAA850 FXN act
Cc1c(C(=O)NCc2cccs2)oc2ccc(S(=O)(=O)N3CCOCC3)cc12	-3.7	4.6	-0.5	2.4
COCC(=O)Nc1ccc2c(c1)C(=O)N(C)[C@@H]1CC[C@H](CC(=O)Nc3cn(C)nc3C)O[C@H]1CO2	.	.	-0.5	.
NNC(=O)c1ccc(CSc2cccc3cccnc23)cc1	3.6	4.6	2.6	0.5
C[C@H](CO)N1C[C@H](C)[C@@H](CN(C)C(=O)NC2CCCCC2)OCCCC[C@H](C)Oc2ccc(NC(=O)Nc3ccc4c(c3)OCO4)cc2C1=O	.	.	10.3	.
COc1ccc(S(=O)(=O)Nc2ccc3c(c2)C(=O)N([C@@H](C)CO)C[C@@H](C)[C@@H](CN(C)C(=O)Nc2ccc(F)cc2)O3)cc1	.	.	1.2	.
O=C(CCN1CCCCC1)NCC[C@@H]1CC[C@@H](NS(=O)(=O)c2cccc(F)c2)[C@@H](CO)O1	.	.	8.4	.
CC1Cc2cc(-c3csc(NC(=O)Cc4cccs4)n3)ccc2N1S(C)(=O)=O (stereo unspecified)	.	-19.3	.	-12.1
NS(=O)(=O)c1ccc(N=NN2CCCCC2)cc1	38.8*	45.8	.	2.9
O=C(C[C@@H]1C[C@@H]2c3cc(NC(=O)C4CCOCC4)ccc3O[C@@H]2[C@H](CO)O1)NCc1ccc2c(c1)OCO2	.	.	-3.7	.
CCCn1cc(NC(=O)c2cc(-c3ccccc3)on2)cn1	.	12.9	52.8*	1.6
Cc1ccc(NC(=O)c2ccc3snnc3c2)cc1	-0.5	50.9	.	5.5
CC(Sc1nnc2ccccn12)C(=O)N1CCc2ccccc2C1 (stereo unspecified)	.	10.5	.	3.5
CCN(CC)c1nc2c3c(nc4c(c3c1C#N)CC(=O)N4c1ccc(Cl)cc1)NC(C)=N2	3.5	5.8	.	-3.9
O=C(Nc1nc2cc3c(cc2s1)OCCO3)C1CCCCC1	54.5*	90.8*	-15.3	1.3
Cc1cccc(NC(=O)CCSc2ccccc2)c1C	52.3*	16.3	.	2.6
CC(C)C1Oc2ccccc2C(=O)N(CC(=O)c2ccc3c(c2)OCCO3)C1=O (stereo unspecified)	33.4*	58.4	71.4*	6.9
CCCNC(=O)N1[C@H](CO)[C@H]2c3ccccc3N(C(=O)Nc3ccccc3)C[C@H]21	.	.	-1.0	.
CN(C)Cc1cn(CC[C@@H]2CC[C@H](NS(=O)(=O)c3ccc(-c4ccccc4)cc3)[C@H](CO)O2)nn1	.	.	3.1	.
Nc1cccc2cc(-c3ccccc3)oc12	-2.4	115.0*	91.2*	3.2
CN(CC(=O)Nc1cccc(F)c1)C(=O)c1cccc2ccccc12	-5.3	4.1	13.0	0.9
CNC(=O)C[C@H]1CC[C@@H]2[C@@H](COc3ccc(NC(=O)c4ccccc4Cl)cc3C(=O)N2C)O1	.	.	6.8	.
c1ccc(-c2csc(-c3cccnc3)n2)cc1	-0.5	31.0	.	2.3
Cc1nn(-c2ccccc2)c(C)c1C(=O)OCC(=O)NC(=O)NC1CCCC1	.	-4.9	9.8	-3.1
CC1CC(=O)c2cnc(Nc3ccccc3)nc2C1 (stereo unspecified)	18.6	56.9	31.1	6.9
Cc1ccc(NC(=O)O/N=C/c2ccc(Br)cc2)cc1	3.8	.	7.6	1.0
SMILES	Wnt act	MITF TRPM1 HTS	esBAF inh	GAA850 FXN act
COc1cccc(NC(=O)c2ccnc(N3CCC(C(=O)NCc4ccccc4OC)CC3)c2)c1	11.4	43.1	72.8*	3.6
O=C(Nc1nc(-c2ccc(Cl)cc2)cs1)C1=COCCO1	-2.1	98.6*	.	3.9
CCOC(=O)c1sc2nc(-c3cccnc3)ccc2c1N	51.9*	77.3	.	7.0
N/C(=N\OC(=O)c1cccc(Cl)c1)c1cccnc1	.	18.3	73.4*	3.6
N/C(CS(=O)(=O)c1ccccn1)=N\OC(=O)c1ccc(Cl)cc1	9.8	.	.	-0.6
CCOC(=O)c1cc(OCC)c2c(ccc3ccccc32)n1	110.7*	.	-9.6	1.2
CC(=O)Nc1ccc(C(=O)OCc2ccccc2Br)cc1	8.1	28.8	18.7	2.3
Oc1[nH]c2ccccc2c1C=Nc1ccccc1	45.2*	?	?	6.8
CC(C)c1ccc(CN(C)C(=O)c2ccc(S(=O)(=O)NCc3ccco3)cc2)cc1	33.8*	.	-2.4	-1.4
O=C(Nc1cnn(Cc2ccc(F)cc2)c1)c1cnccn1	.	7.2	41.6*	1.6
CCOc1ccc(NC(=O)c2csc3c2CCCC3)cc1	45.9*	.	77.5*	4.8
COc1cccc(CNC(=O)C[C@H]2CC[C@@H](NC(=O)C3CCOCC3)[C@@H](CO)O2)c1	.	.	0.9	.
COc1ccc(/C(N)=N/OC(=O)c2ccc3ccccc3c2)cc1OC	2.7	.	13.5	-0.6
Cc1ccc2c(CN(C)Cc3ccccc3)cc(=O)oc2c1C	17.8	65.7	58.7*	-1.8
C(=N\Nc1nc2ccccc2[nH]1)/c1ccccc1	0.4	80.0	55.0*	4.4
COc1ccc(Nc2nc(N)c([N+](=O)[O-])c(N3CCCC3)n2)cc1	-0.3	-17.5	3.7	-0.2
Cc1c(OCC(=O)N(C)C)ccc2c3c(c(=O)oc12)CCCCC3	.	15.2	-3.7	2.8
COc1ccc(-c2nnc(SC(C)C(=O)NNC(=O)c3ccc(C)cc3)o2)cc1 (stereo unspecified)	.	2.9	.	3.1
COc1ccc(NC(=O)Nc2ccc3c(c2)C(=O)N(C)C[C@@H](OC)[C@H](C)CN[C@@H](C)CO3)cc1	.	.	6.7	.
Cc1cccnc1NC(=S)NCCc1ccccc1	39.6*	?	?	3.6
COc1ccc(C2=NNC(=O)CC2)cc1	-6.0	-8.0	.	3.3
O=C1OC(c2ccccc2)=N/C1=C\N1CCCCC1	-1.1	85.6*	85.3*	6.0
CCC(=O)Nc1c(C(=O)Nc2cccc(OC)c2)oc2ccccc12	.	74.0	42.7*	6.8
O=[N+]([O-])c1ccccc1N=NNc1ccccc1	13.9	41.0	113.3*	3.9
COc1ccc(/C=N/Nc2snc(SC)c2C#N)cc1OC	.	?	52.5*	5.4
SMILES	Wnt act	MITF TRPM1 HTS	esBAF inh	GAA850 FXN act
Cc1cccc(N2CCN(C(=O)CNC(=O)c3ccccc3)CC2)c1C	7.6	.	50.0*	0.4
c1ccc(OCCOc2ncnc3ccccc23)cc1	.	?	50.9*	4.2
O=C(CC1CCCC1)Nc1nc2ccccc2[nH]1	39.7*	.	62.3*	4.3
O=C1c2ccccc2NC(c2ccc(Br)o2)N1O (stereo unspecified)	44.0*	.	31.2	3.3
CCCc1cc(=O)oc2cc(OCc3ccc(C(=O)O)cc3)ccc12	4.7	23.4	53.1*	3.7
Cc1cccc(Oc2coc3cc(O)ccc3c2=O)c1	8.8	.	58.7*	3.2
CCCN1[C@@H]2c3ccc(-c4cccc(F)c4)c(=O)n3C[C@H]1[C@H](CO)[C@H]2C(=O)NCC1CC1	.	.	-1.0	.
COc1ccc(OC)c(NC(=S)NCCSc2ccc(C)cc2)c1	-1.9	-2.0	.	1.3
COC(=O)c1ccc(CSC2=NCCS2)cc1	.	84.2*	.	5.0

Compound activity from PubChem BioAssay.
